GALR2 antag: GALR2 antagonists in receptor-expressing cells, primary screen; antagonist mode; inhibition, % at 4 µM; 0.39% of 140,000 active; AID 828, 2007; in the data active = inhibition above about 27%;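 also: cells stimulated with galanin 1-16 at roughly its EC80; 0% = agonist challenge control and 100% = basal control without agonist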
PLAP act: PLAP enzyme activators, biochemical, luminescence, HTS; Alkaline phosphatase, placental type (Homo sapiens), P05187; purified PLAP enzyme, luminescent substrate read-out; hits give high values; activation fold at 20 µM; 1.2% of 96,000 active; in the data active = activation fold above about 2
GALR2 agonist: GALR2 receptor agonists, primary screen, cell-based. Galanin receptor type 2 (Homo sapiens), O43603. GALR2-expressing cells, agonist activation read-out. activation, % (test concentration not listed). 0.48% of 140,000 active; in the data active = activation above about 5%, passing the limit was not always enough;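 also: 0% = vehicle buffer wells and 100% = reference agonist at full effect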
S1P2 ag: S1P2 receptor agonists, primary screen, cell-based; Sphingosine 1-phosphate receptor 2 (Homo sapiens), O95136; S1P2-expressing cell line, agonist reporter read-out; activation, % at 4.5 µM; 0.46% of 97,000 active; AID 729, 2007; in the data active = activation above about 16%;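 also: 0% = vehicle low control and 100% = maximal reference agonist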
Target sequence (O95136 whole entry, looked up): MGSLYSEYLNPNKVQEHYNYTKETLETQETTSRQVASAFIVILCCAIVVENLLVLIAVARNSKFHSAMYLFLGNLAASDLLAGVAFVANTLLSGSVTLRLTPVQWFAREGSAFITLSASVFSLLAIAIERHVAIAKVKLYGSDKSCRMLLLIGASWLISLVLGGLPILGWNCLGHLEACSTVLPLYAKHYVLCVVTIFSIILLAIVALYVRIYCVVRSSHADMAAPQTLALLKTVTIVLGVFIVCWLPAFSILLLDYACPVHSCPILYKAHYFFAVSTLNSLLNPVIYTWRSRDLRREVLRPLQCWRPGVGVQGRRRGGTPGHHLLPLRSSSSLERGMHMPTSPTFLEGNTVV
S1P2 antag: human S1P2 receptor antagonists, primary screen, cell-based; cell-based S1P2 antagonist assay, inhibition at 5 uM; 0.21% of 97,000 active; inhibition, % at 5 µM; AID 736, 2007; in the data active = inhibition above about 45%;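 also: CRE beta-lactamase reporter cells expressing human S1P2 stimulated with S1P; 0% = agonist at EC80 alone and 100% = agonist plus reference antagonist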
* hit, by the source's call. Sampled rows, rich in hits. Any-hit rate of the full collection: about 2%.

What do the screens show for `N=c1c2c(-c3ccccc3)c(-c3ccccc3)n(Cc3ccco3)c2ncn1Cc1ccco1`?
GALR2 antag: -2; PLAP act: 1.2; GALR2 agonist: 5.2*

Results for N#CCSc1nc(-c2ccccc2)c2cc(Cl)ccc2n1 ?
GALR2 antag: 7; GALR2 agonist: -1

How did CCOc1ccc(-n2c(SCC(=O)Nc3ccccc3C)n[nH]c2=O)cc1 do in these assays?
GALR2 antag: -6; PLAP act: 0.9; GALR2 agonist: -2; S1P2 ag: -2; S1P2 antag: 9

What do the screens show for `O=C(CCC(=O)c1ccc(F)cc1)OC1CCOC1=O` (configuration not stated)?
GALR2 antag: 2; PLAP act: 1.2; GALR2 agonist: -5; S1P2 ag: -7; S1P2 antag: -11

What do the screens show for `Cc1ccc(C(=O)c2cn[nH]c2-c2cc(Cl)ccc2O)cc1`?
GALR2 antag: 23; PLAP act: 2.3*; GALR2 agonist: -2; S1P2 ag: -6; S1P2 antag: 13

What do the screens show for `O=C(OCc1cccs1)c1ccccc1NS(=O)(=O)c1ccc2c(c1)OCCO2`?
GALR2 antag: -17; PLAP act: 0.9; GALR2 agonist: -2; S1P2 ag: -8; S1P2 antag: 12

Results for O=c1c2c(-c3ccccc3)csc2ncn1/N=C/c1c2ccccc2cc2ccccc12 ?
GALR2 antag: -11; PLAP act: 1.3; GALR2 agonist: -1; S1P2 ag: 18*; S1P2 antag: 15

What do the screens show for `CCCCC(CC)Cn1c2nc3ccccc3nc2c2c(=N)oc(C)nc21` (configuration not stated)?
GALR2 antag: 3; PLAP act: 1.4; GALR2 agonist: -1; S1P2 ag: 0; S1P2 antag: -211

What do the screens show for `CCOc1ccc2cc(/C=C/C(=O)c3ccco3)c(Cl)nc2c1`?
GALR2 antag: 32*; PLAP act: 1.2; GALR2 agonist: 0; S1P2 ag: -9; S1P2 antag: 30

What do the screens show for `COc1cc(NC(=O)CSCc2cnn(-c3ccccc3)c2-n2cccc2)cc(OC)c1`?
GALR2 antag: -3; GALR2 agonist: -4; S1P2 ag: -3; S1P2 antag: 3

How did CCCCCCn1c(C)nc2c(c1=O)c1nc3ccccc3nc1n2/N=C/c1ccco1 do in these assays?
GALR2 antag: -15; PLAP act: 2*; GALR2 agonist: -1; S1P2 ag: -1; S1P2 antag: -12

What do the screens show for `Cc1ccc(-c2nc(CSCC(=O)NCCN3CCN(Cc4ccccc4)CC3)c(C)o2)cc1`?
GALR2 antag: 10; PLAP act: 1.4; GALR2 agonist: -2; S1P2 ag: -6; S1P2 antag: 47*

How did O=C(/C=C/c1ccccc1)NNC(=O)c1cccnc1 do in these assays?
GALR2 antag: -11; PLAP act: 2*; GALR2 agonist: -2; S1P2 ag: -5; S1P2 antag: 12

How did CC(NC(=O)/C(C#N)=C/c1cn[nH]c1-c1ccccc1)c1ccccc1 (configuration not stated) do in these assays?
GALR2 antag: -8; PLAP act: 1.8; GALR2 agonist: -2; S1P2 ag: -5; S1P2 antag: -8

Results for COc1cccc(OC)c1/C(O)=C(\C#N)c1nc2ccccc2[nH]1 ?
GALR2 antag: 2; PLAP act: 1.6; GALR2 agonist: 0; S1P2 ag: -5; S1P2 antag: 13

How did Oc1ccc(CNCC2COc3ccccc3O2)cc1 (configuration not stated) do in these assays?
GALR2 antag: 9; PLAP act: 1.1; GALR2 agonist: -2; S1P2 ag: -6; S1P2 antag: 10

Results for Cc1cc(C(=O)CSc2nc3ccc(Cl)cc3[nH]2)c(C)n1C ?
GALR2 antag: 3; PLAP act: 2.1*; GALR2 agonist: -3; S1P2 ag: -7; S1P2 antag: -3

Results for CCc1ccc(C(=O)CN(C#N)c2nc(C)cc(C)n2)cc1 ?
GALR2 antag: -3; PLAP act: 2.7*; GALR2 agonist: -2; S1P2 ag: -5; S1P2 antag: 0

How did CCOC(=O)Cn1c(=O)oc2cc(S(=O)(=O)NCc3ccccn3)ccc21 do in these assays?
GALR2 antag: 1; PLAP act: 2*; GALR2 agonist: -4; S1P2 ag: -7; S1P2 antag: 8

What do the screens show for `Cc1ccc(S(=O)(=O)NC(CC(C)C)C(=O)Nc2nccs2)cc1` (configuration not stated)?
GALR2 antag: -18; PLAP act: 2.2*; GALR2 agonist: -1; S1P2 ag: -5; S1P2 antag: -8

How did O=C(CSc1nc2ncccc2[nH]1)NCc1ccccc1 do in these assays?
GALR2 antag: -19; PLAP act: 2.4*; GALR2 agonist: 0; S1P2 ag: 0; S1P2 antag: -15

What do the screens show for `O=C(NC1CCS(=O)(=O)C1)C12CC3CC(CC(C3)C1)C2` (configuration not stated)?
GALR2 antag: -5; PLAP act: 0.8; GALR2 agonist: -1; S1P2 ag: -7; S1P2 antag: 6

How did CCc1ccc(N(C(=O)c2ccco2)C(C(=O)NC2CCCC2)c2ccco2)cc1 (configuration not stated) do in these assays?
GALR2 antag: 7; GALR2 agonist: -2; S1P2 ag: -4; S1P2 antag: 2

How did COc1ccc(CCNC(=O)c2cc(-c3cc(C)ccc3O)n[nH]2)cc1OC do in these assays?
GALR2 antag: 2; PLAP act: 2.9*; GALR2 agonist: -1; S1P2 ag: 0; S1P2 antag: -17

Results for CCc1cccc(CC)c1NC(=O)C1SC(=Nc2ccccc2C)C(c2nc3ccccc3s2)=C1N (configuration not stated) ?
GALR2 antag: 22; PLAP act: 1.2; GALR2 agonist: -2; S1P2 ag: -3; S1P2 antag: 18

What do the screens show for `O=C(CSc1nc2c(c(=O)n1-c1ccc(Cl)cc1)SCC2)N1CCOCC1`?
GALR2 antag: -6; PLAP act: 1.1; GALR2 agonist: -1; S1P2 ag: 21*; S1P2 antag: -8

What do the screens show for `N=C1C(c2nc3ccccc3s2)=C(O)CN1Cc1ccccc1`?
GALR2 antag: -5; GALR2 agonist: -1; S1P2 ag: -7; S1P2 antag: -12

How did COc1ccc(-c2[nH]ncc2-c2csc(C)n2)c(O)c1 do in these assays?
GALR2 antag: -9; GALR2 agonist: 0

What do the screens show for `COc1cc2nc(SCc3ccc(Cl)cc3Cl)n(Cc3cccs3)c(=N)c2cc1OC`?
GALR2 antag: -12; PLAP act: 1.2; GALR2 agonist: -2; S1P2 ag: -6; S1P2 antag: 16

How did COc1ccc(S(=O)(=O)N2CCN(CC(=O)Nc3ccc(C)c(F)c3)CC2)cc1 do in these assays?
GALR2 antag: -7; PLAP act: 1.6; GALR2 agonist: -2; S1P2 ag: -1; S1P2 antag: 5

How did Cc1ccc(Cl)cc1N1CCN(Cc2nc3ccsc3c(=O)[nH]2)CC1 do in these assays?
GALR2 antag: 10; PLAP act: 2.3*; GALR2 agonist: -1; S1P2 ag: -4; S1P2 antag: -1

Results for CCCc1ccc(Oc2cn[nH]c2-c2ccc(O)c(C)c2O)cc1 ?
GALR2 antag: 8; PLAP act: 2.2*; GALR2 agonist: -1

Screening data: PubChem BioAssay, several laboratories
